Results: PubChem BioAssay AID488969 (Vanderbilt High Throughput Screening Facility, 2010)
Whole data set: some 110,000 compounds, median “z-score” near -0.1, cut for the highest 2% near 2. Only a selection was taken, and the highest values are over-represented in it overall. Activity calls are given as the source filed them.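 The calls were made as follows: active = z-score in the third read window above 3 or below -3; inactive = the rest.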

target: Metabotropic glutamate receptor 8 (Rattus norvegicus) (UniProt P70579); assay: rat mGluR8 modulators via GIRK flux, primary screen, cell-based, thallium flux, HTS (AID 488969); conditions: HEK293 rat mGluR8, GIRK (G protein-gated inwardly rectifying potassium channel) thallium flux, FluoZin2; at 10 µM; stronger effect = higher value; submaximal glutamate (EC20) added with thallium
Sequence (P70579 whole entry, looked up): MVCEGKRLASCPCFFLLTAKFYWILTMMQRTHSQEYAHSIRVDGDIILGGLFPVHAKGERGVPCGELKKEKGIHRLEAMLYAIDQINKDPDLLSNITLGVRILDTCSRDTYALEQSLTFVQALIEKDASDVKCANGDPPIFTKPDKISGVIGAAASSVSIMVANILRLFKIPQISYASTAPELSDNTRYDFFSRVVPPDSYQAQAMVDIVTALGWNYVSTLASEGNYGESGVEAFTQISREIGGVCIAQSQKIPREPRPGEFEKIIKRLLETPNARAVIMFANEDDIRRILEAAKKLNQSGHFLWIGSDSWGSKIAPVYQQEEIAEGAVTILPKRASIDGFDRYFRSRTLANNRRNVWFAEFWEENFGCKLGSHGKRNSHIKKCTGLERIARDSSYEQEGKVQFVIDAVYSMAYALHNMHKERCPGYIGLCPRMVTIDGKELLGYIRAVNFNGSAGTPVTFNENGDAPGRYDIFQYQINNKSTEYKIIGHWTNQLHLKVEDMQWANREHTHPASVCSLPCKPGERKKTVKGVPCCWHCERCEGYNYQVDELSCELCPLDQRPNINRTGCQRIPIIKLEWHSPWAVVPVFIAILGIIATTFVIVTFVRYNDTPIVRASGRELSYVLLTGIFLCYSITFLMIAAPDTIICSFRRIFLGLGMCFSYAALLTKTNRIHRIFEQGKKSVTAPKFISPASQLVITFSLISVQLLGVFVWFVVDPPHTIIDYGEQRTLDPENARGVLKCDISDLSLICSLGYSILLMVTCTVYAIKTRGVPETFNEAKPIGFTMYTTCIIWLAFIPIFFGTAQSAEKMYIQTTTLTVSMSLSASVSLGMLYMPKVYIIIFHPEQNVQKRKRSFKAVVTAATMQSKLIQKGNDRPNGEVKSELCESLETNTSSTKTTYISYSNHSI

Compound	z-score
CN1/C(=C\C(=S)NC(=O)c2ccc([N+](=O)[O-])cc2)C(C)(C)c2ccccc21	0.213
CCCC(=O)C1=C(O)C(C(=O)OC)C(C)(C)CC1=NC(C)(C)C (stereo not given)	-0.418
C1CCC2(CC1)OCC1(CO2)COC2(CCCCC2)OC1	3.83 (active)
CC1CCN(c2nc3c(c(=O)[nH]c(=O)n3C)n2CCSc2nc3ccccc3o2)CC1	0.0449
O=C(c1cc2nc(-c3ccco3)cc(C(F)(F)F)n2n1)N1CCN(Cc2ccccc2)CC1	-0.1
COc1cc2c(cc1NC(=O)Nc1cccc(C)c1)oc1ccccc12	2.68
CCC(COC(=O)Nc1cccc(C)c1C)NC(=O)OCC(C)C (stereo not given)	-0.549
CCOC(=O)c1[nH]c(C)c(C(=O)NC2CCCC2)c1C	-0.06
COc1ccc(CNC(=O)Cc2c(C(=O)O)[nH]c3ccccc23)cc1	-0.136
CCSc1nnc(NC(=O)C(CC)(C(F)(F)F)C(F)(F)F)s1	-0.322
Cc1ccc(/C=C/C(=O)c2ccc(C)cc2)cc1	0.025
O=C(O)C1CCCCC1C(=O)Nc1cc(Cl)ccc1Cl (stereo not given)	2.08
Cc1ccc2cc(CN(Cc3cccs3)Cc3nnnn3CC3CCCO3)c(=O)[nH]c2c1 (stereo not given)	-0.0837
CC(/C=N/NC(=O)c1nn(C)c(C)c1Br)=C\c1ccccc1	-0.0235
Cc1ccc(OCC(=O)Nc2cccc(S(=O)(=O)N3CCCCC3)c2)c([N+](=O)[O-])n1	0.216
Cc1ccc2nc(NC(=O)Cc3cccs3)sc2c1	0.542
CC(/C=N/n1c(-c2ccc(C)cc2)n[nH]c1=S)=C\c1ccco1	0.323
CCCN(CCC)S(=O)(=O)c1ccc(C(=O)Nc2nc(-c3ccccc3)c(C(=O)OCC)s2)cc1	-0.243
O=C(c1ccccc1-c1ccccc1)N1CCN(c2ccccn2)CC1	-0.0481
CC(=O)NC(=S)Nc1ccc(NC(=O)COc2ccc(Cl)cc2Cl)cc1	-0.0173
COc1ccc2nc(N3C(=O)/C(=C/c4ccc(Cl)cc4)NC3=S)sc2c1	6.84 (active)
O=C(N/N=C/c1ccc([N+](=O)[O-])s1)c1cccc(Br)c1	6.96 (active)
O=C(CCn1c(=O)c2ccccc2n(CC(=O)NC2CCCC2)c1=O)NCc1ccco1	-0.258
O=C(NC1CCCC1)C(Cc1ccccc1)n1cccc1 (stereo not given)	0.182
Cc1c(N2C(=O)CS/C2=N\N=C\c2ccc(Cl)cc2)c(=O)n(-c2ccccc2)n1C	-0.118
O=c1c2ccccc2ncn1CCCOc1ccccc1[N+](=O)[O-]	-0.198
COc1ccc(C)cc1NC(=O)CSc1nnc(-c2ccccn2)n1Cc1ccco1	0.359
Cc1ccc2nc3sc(C(=O)Nc4c(C)[nH]c(=O)[nH]c4=O)c(N)c3cc2c1	-0.158
CCNC(=O)CN(CCc1ccccc1)S(=O)(=O)c1ccc(OC)cc1	-0.329
CCOC(=O)/C=C1\CC(=O)Nc2cc(C)c(C)cc2N1	0.197
